# The full list was thinned out, with hits kept by preference.
# GIRK2 act: activators of NPY4-receptor-primed GIRK2 channels, summary, cell-based, HEK293, thallium flux | AID 1259324, 2017 | G protein-activated inward rectifier potassium channel 2 (Homo sapiens), P48051 | 34,000 tested, under 10 active | HEK293 GIRK2/NPY4 cells, thallium flux fluorescence | activation (% efficacy), % for hits at 37.5 µM;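 active = primary screen hit, no activity in plain HEK293 cells, and in GIRK2-only cells above 5% efficacy rising with concentration; inactive = the rest, including fluorescent compounds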;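 also: efficacy is normalized control-subtracted fluorescence 15 s after thallium addition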
# Target sequence (P48051 whole entry, looked up): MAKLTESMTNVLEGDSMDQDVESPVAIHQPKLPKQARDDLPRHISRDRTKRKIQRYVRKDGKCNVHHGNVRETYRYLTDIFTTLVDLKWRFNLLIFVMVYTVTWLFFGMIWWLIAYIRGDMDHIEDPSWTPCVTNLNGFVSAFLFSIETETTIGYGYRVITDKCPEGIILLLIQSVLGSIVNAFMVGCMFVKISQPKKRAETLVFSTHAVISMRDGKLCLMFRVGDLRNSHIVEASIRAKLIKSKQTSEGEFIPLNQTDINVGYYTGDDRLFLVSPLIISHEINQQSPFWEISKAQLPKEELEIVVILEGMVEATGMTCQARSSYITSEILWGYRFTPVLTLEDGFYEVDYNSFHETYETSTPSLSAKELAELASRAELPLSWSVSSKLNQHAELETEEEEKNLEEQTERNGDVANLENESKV
# GluA2 TARP mod: modulators of GluA2-stargazin AMPA receptor complexes, primary screen, cell-based, membrane potential dye | Voltage-dependent calcium channel gamma-2 subunit (Mus musculus) + Glutamate receptor 2 … | HEK293 GluA2+stargazin, membrane potential dye (FDSS), glutamate EC50; hits were called plate by plate, in both directions | calls only at 30 µM | hit rate 3.5% among 40,000 | AID 1259245, 2017;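 active = any of four per-well response measures lying three or more SD from its plate-wide compound average, in either direction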
# Active calls of the source: *; i = inactive; / = not tested or not shown; + = active, no number.
SMILES,GIRK2 act,GluA2 TARP mod
CCOC(=O)CC1C(=O)NCCN1Cc1ccccc1OCC (stereo unspecified),/,i
O=C(Nc1ccc2c(c1)CN(S(=O)(=O)c1ccccc1)CC2)c1ccc2nsnc2c1,i,+
COc1ccc2sc(=NC(=O)c3cc(C)no3)n(CCSC)c2c1,i,+
CC1CCN(CC(O)COCCOc2ccc(Br)cc2)CC1 (stereo unspecified),i,+
COc1ccc(S(=O)(=O)NCC#CCN(C(C)C)C(C)C)cc1OC,/,i
CCOc1cccc2sc(NC(=O)c3cc(C)nn3CC)nc12,/,+
COc1ccc(F)cc1S(=O)(=O)NCCC(O)C(C)(C)C (stereo unspecified),i,+
CCOC(=O)C1CCc2sc(NC(=O)c3nc(-c4cnccn4)no3)nc21 (stereo unspecified),i,i
CC(C)CCN1C(=O)C(C)(C)COc2ccc(NC(=O)COc3ccccc3)cc21,/,+
CCNC(=O)C1Cc2ccccc2N1C(=O)C(=O)c1c(C)[nH]c2ccccc12 (stereo unspecified),i,i
O=C(Cn1c(=O)oc2ccccc21)NCC(c1cccs1)N1CCOCC1 (stereo unspecified),i,i
O=C(CCSc1ccccc1)NCCC(O)c1cccs1 (stereo unspecified),i,i
COc1ccc2nc(N(CCN3CCOCC3)C(=O)c3ccc4c(c3)OCCO4)sc2c1,/,+
O=C(Nc1ccc(OC(F)(F)F)cc1)c1csc(NS(=O)(=O)c2cccs2)n1,i,i
COc1ccc2c(CC(=O)NCCCn3ccnc3)cc(=O)oc2c1,i,i
CC(C)Cn1c(-c2ccc([N+](=O)[O-])cc2)nc2c(c(=O)c3ccccc3n2C)c1=O,/,+
O=C1CSC(=O)N1C1CCCCC1NC(=O)C1(c2cccs2)CCCC1 (stereo unspecified),i,i
CCOC(=O)N1CCc2c(sc(NC(=O)/C=C/c3cccs3)c2-c2nc3ccccc3s2)C1,/,i
Cc1cc(N(C)C)nc(Nc2ccc(NC(=O)c3ccc4c(c3)OCO4)cc2)n1,/,+
Cn1c(=O)c2c(SCCO)ccnc2n(C)c1=O,/,i
Cc1cccc(C)c1OC(=O)c1ccc([N+](=O)[O-])cc1Cl,i,i
O=C(NCC1CCN(Cc2ccccc2)CC1)C(=O)Nc1ccc2c(c1)OCCO2,i,i
Cc1nc(-c2cccs2)c(CCC(=O)Nc2c(Cl)cccc2Cl)s1,i,i
COc1ccc(S(=O)(=O)CCCC(=O)Nc2nc(-c3cc([N+](=O)[O-])cs3)cs2)cc1,i,+
CCOC(=O)Cn1nc2c(c1N)CSC2,i,i
SMILES,GIRK2 act,GluA2 TARP mod
Cc1cc(C)c2c(n1)nn1c(NCCCN(C)C)cc(C)nc21,i,+
O=C(C1CCN(c2ccc(-c3ccc(F)cc3)nn2)CC1)N1CCOCC1,i,i
COc1ccc(S(=O)(=O)NCCOc2ccc(-c3ccc(C)cc3)nn2)cc1OC,i,i
O=C(Nc1ccc(OC(F)(F)F)cc1)c1ccc(S(=O)(=O)NCc2cccs2)o1,i,+
CN1CCN(n2c3c(c(SCC(=O)Nc4cccc5ccccc45)nc2=O)CCC3)CC1,i,i
COCCOC(=O)C1=C(C)NC(=O)NC1c1ccc(C(=O)O)cc1 (stereo unspecified),/,i
O=S(=O)(NCC1COC2(CCCCC2)O1)c1cccc2ccccc12 (stereo unspecified),/,+
COc1ccc(S(=O)(=O)CCC(=O)Nc2nc(-c3cc(OC)ccc3OC)cs2)cc1,i,i
Cc1ccc(CSc2nc(CC(=O)NCCC3=CCCCC3)cs2)cc1,i,+
CCCNC(=O)CCCCn1c(=O)c2ccccc2n(CC(=O)Nc2ccc(OC)c(OC)c2)c1=O,/,i
CC(C)(C)n1ncc2c(=O)n(NC(=O)C(c3ccccc3)c3ccccc3)cnc21,i,i
CCN1CCc2c(sc(NC(=O)c3ccc(C)cc3)c2-c2nc3ccccc3s2)C1,/,i
COc1cc(Cl)c(C)cc1NC(=O)Cn1nc2c(cc1=O)CCCC2,i,i
CCCN(CCC)C(=O)Cn1nc(C(=O)N2CCOCC2)cc1C,i,i
COc1ccc(NC(=O)Cn2c(=O)n(Cc3ccccc3Cl)c(=O)c3nccnc32)c(OC)c1,i,/
O=C(c1ccc(Br)o1)N1CCC(Cn2cnc3ccccc32)CC1,i,+
Cn1c(=O)[nH]c(=O)c2c1nc(N1CCN(CC(N)=O)CC1)n2CCCc1ccccc1,/,+
CC1CCCN(S(=O)(=O)c2ccc(Cl)c3ccccc23)C1 (stereo unspecified),/,i
CC(C)CCN1C(=O)C(C)(C)COc2ccc(NC(=O)COc3ccc(Cl)cc3)cc21,/,i
Cc1nn(C2CCS(=O)(=O)C2)c2nc(-c3ccco3)cc(C(=O)NCc3c(F)cccc3F)c12 (stereo unspecified),i,i
COc1ccc(-c2cc(CC(=O)N3CCCc4ccccc43)no2)cc1OC,i,i
O=C(NCC(O)(c1cccs1)C1CC1)Nc1ccccc1Cl (stereo unspecified),i,i
O=C(NCCc1ccccc1)C(=O)NCCN1CCC(c2cccs2)CC1,i,i
CCOC(=O)c1c(NC(=O)c2ccn(C)n2)sc2c1CCN(C(C)=O)C2,i,+
COC(=O)N1CCC(CNC(=O)/C=C/c2cccs2)CC1,i,i
SMILES,GIRK2 act,GluA2 TARP mod
Cc1cc(N2CCOCC2)nc(N2CCN(C(=O)Cc3cccs3)CC2)n1,i,+
COc1ccc2nc(-c3cccc(NC(=O)c4ccc5c(c4)OCO5)c3)cn2n1,i,i
CC(c1ccccc1)N1C(=O)CC(N2CCOCC2)C1=O (stereo unspecified),/,+
O=C(NCCOc1ccc2nnc(-c3ccccc3)n2n1)c1ccc2ncsc2c1,i,i
COc1ccc(Br)c(C(=O)NCC2(O)CCCC2)c1,i,i
CC(=O)Nc1ccc(NC(=O)c2ccc(=O)n(Cc3cccc(C(F)(F)F)c3)c2)cc1,i,i
Cc1nc(N2CCN(CCO)CC2)nc(N2CCCCC2)c1[N+](=O)[O-],i,i
COc1ccc(CC(=O)NCCS(=O)(=O)N2CCc3ccccc3C2)cc1,/,i
CCCCc1ccc(-n2nnc(C(=O)N(C)C3CCS(=O)(=O)C3)c2C)cc1 (stereo unspecified),i,i
Cc1cccc(-n2nnc(-c3nnc(-c4ccco4)o3)c2C)c1,i,i
Cc1ccc(-n2nnc3c(N4CCN(C(=O)Cc5cccc6ccccc56)CC4)ncnc32)cc1,/,i
N#Cc1ccccc1NC(=O)CSc1nccnc1N1CCSCC1,i,i
O=C(CSc1nc(-c2ccccc2)[nH]c1S(=O)(=O)c1ccccc1)NC1CCCC1,i,i
CCN1CCc2c(sc(NC(=O)C(C)(C)C)c2-c2nc3ccccc3s2)C1,/,i
O=C(NCc1cccs1)NCC(O)(c1cccs1)C1CC1 (stereo unspecified),i,i
Nc1sc(SCC(=O)NCc2ccc(F)cc2)nc1-c1ccccc1,i,+

# Assay outcomes: PubChem, several laboratories
